PubChem BioAssay (NCI)
The panel holds about 83,000 compounds, 20% with a hit somewhere; the sample as a whole holds those more often.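 Step 1: grow cells in 96-well plates. Step 2: add test compound at a single concentration. Step 3: incubate 48 h. Step 4: record percent growth.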 A number with no mark means an inactive call. Active and inactive are the calls of the source. How the source made its calls: active means growth percent below 10; inactive means the rest.

The compounds below were run on HL-60(TB) leukemia (assay: NCI-60 one-dose screen, 48 h (100 = growth as untreated, 0 = no growth, -100 = all killed)). Conditions: 10 µM unless noted.
`COc1cc(NC(=O)c2cc(-c3ccc(F)cc3F)ccc2O)cc(OC)c1OC` showed a growth of 15.8%.
`CC1=N/C(=C\c2ccc(N(C)C)cc2)C(=O)N1CCc1ccc(S(N)(=O)=O)cc1` was tested, and the growth was 102%.
In the case of `Cc1c(C(=O)NNC(=O)Nc2ccc(Cl)cc2)nnn1-c1ccc(Br)cc1`, the growth is reported as 103%.
For `Cc1ccc(/C=C/C(=O)c2ccc(S(=O)(=O)NCCNc3nc(Nc4ccc(F)cc4)nc(N(C)C)n3)cc2)cc1`, the growth was 13.5%.
In the case of `O=[N+]([O-])c1cccc(-c2nnc3c(/C=C/c4ccc(F)cc4)nc4ccccc4n23)c1`, the growth is reported as 92.7%.
Work on `C#CCCCNCCNc1ccnc2cc(Cl)ccc12` yielded a growth of 46.8%.
In the case of `COC[C@@H](CC(C)C)N=C1N/C(=C\c2ccc3ncsc3c2)C(=O)N1C`, the growth is reported as -1.54% (active).
For `COc1ccc(/C=C/C(=O)c2ccc(OC)c(S(N)(=O)=O)c2)c(C(F)(F)F)c1`, the growth was 3.73% (active).
Work on `S=C(Nc1ccc(OCc2nc3ccccc3[nH]2)cc1)NC1CCCCC1` yielded a growth of 103%.
`COc1cc(/C=C/C(=O)c2ccc(F)cc2)ccc1Oc1nc(Nc2ccc(F)cc2)nc(N(C)C)n1` gave a growth of 61.3%.
For `O=C(/C=C/c1cccc(OCc2ccc(F)cc2)c1)c1nc2ccccc2[nH]1`, the growth was 8% (active).
`Clc1cccc(-c2ccc(OCCCN3CCN(c4ccncc4)CC3)cc2)c1` was tested, and the growth was -53.9% (active).
For `O=C1Nc2cc(Cl)ccc2/C1=C/c1ccc(OCc2ccc(Br)cc2F)cc1`, the growth was 81.5%.
`CSc1nc(-c2cccc(C)c2)c2cc(-c3ccccc3)n(C)c2n1` was tested, and the growth was -15.8% (active).
